Rows were chosen to be rich in hits. Some 10% of all compounds tested hit in one or more screens of this group.
BAZ2B inh: inhibitors of human BAZ2B bromodomain; Q9UIF8; AlphaScreen BAZ2B-H3K14Ac peptide displacement; Potency, µM (top dose mostly 114 µM), for inactives: at the highest dose activity change, negative = inhibition, hits mostly inhibitors; 360,000 tested, 4.4% active; also: % is scaled to controls: 0 for no effect and ±100 for the full control effect; nearly all actives have a fitted effect of over 60% in size
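Inhibition is scored as reduced AlphaScreen emission. The BAZ2B/b-H3(5-23)K14Ac complex (50 nM each) in PBS pH 7.4, 0.01% Tween-20 meets compound (up to 110 uM) for 30 min at RT before bead addition.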
GLS inhibitor: blocks human kidney-isoform glutaminase activity; O94925; GLS enzymatic activity, qHTS titration; 410,000 tested, 0.21% active; Potency, µM (series often up to 45.5 µM), for the others: top-dose activity change, negative = inhibition, actives largely listed as inhibitors; also: % is scaled to controls: 0 for no effect and ±100 for the full control effect
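Compounds were pin-transferred onto hKGA, after which L-glutamine (1 mM solution) and a detection mix of glutamate oxidase, HRP and Amplex Red were added. Initial and 30 min RT fluorescence reads were collected.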
L3MBTL1 inh: inhibitors of human L3MBTL1 | Q9Y468 | AlphaScreen L3MBTL1–H3K9me1 peptide binding | Potency, µM (doses to about 57.1 µM), inactives show at the top dose activity, negative = inhibition, hits mostly inhibitors | 230,000 tested, 0.66% active; also: % is scaled to controls: 0 for no effect and ±100 for the full control effect; nearly all actives have a fitted effect of over 60% in size
Target sequence (Q9Y468 whole entry, looked up): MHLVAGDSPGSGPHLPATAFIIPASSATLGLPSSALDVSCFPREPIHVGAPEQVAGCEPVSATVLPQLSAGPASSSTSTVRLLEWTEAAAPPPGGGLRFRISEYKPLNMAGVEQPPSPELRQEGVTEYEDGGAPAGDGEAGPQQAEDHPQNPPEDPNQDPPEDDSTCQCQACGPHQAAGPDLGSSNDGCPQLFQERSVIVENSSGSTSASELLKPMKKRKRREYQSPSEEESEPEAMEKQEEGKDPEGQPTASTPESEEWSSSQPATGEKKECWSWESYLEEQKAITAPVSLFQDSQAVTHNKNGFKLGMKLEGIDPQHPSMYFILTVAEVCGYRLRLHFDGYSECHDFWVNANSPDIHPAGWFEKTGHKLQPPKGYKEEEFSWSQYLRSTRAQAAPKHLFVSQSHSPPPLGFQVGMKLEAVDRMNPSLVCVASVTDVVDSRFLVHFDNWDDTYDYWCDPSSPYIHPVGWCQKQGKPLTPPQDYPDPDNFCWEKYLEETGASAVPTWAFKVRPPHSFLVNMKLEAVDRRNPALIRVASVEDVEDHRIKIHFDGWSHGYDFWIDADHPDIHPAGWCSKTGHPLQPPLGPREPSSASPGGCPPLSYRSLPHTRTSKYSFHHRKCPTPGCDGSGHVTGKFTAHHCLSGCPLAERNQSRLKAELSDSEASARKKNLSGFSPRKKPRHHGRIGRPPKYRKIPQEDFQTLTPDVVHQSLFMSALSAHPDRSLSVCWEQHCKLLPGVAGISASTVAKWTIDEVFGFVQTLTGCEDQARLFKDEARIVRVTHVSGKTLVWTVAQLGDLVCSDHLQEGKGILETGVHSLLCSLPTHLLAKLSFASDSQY
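AlphaScreen assay: L3MBTL1 (50 nM final) was preincubated 30 min at room temperature with biotinylated H3(1-15)K9me1 peptide (75 nM final), then 30 min with library compounds; streptavidin donor and nickel chelate acceptor beads (10 ug/mL final) added, 30 min dark.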
JMJD2A Tudor inh: blocks the human JMJD2A Tudor domain; O75164; AlphaScreen JMJD2A-Tudor / H3K4me3 peptide binding; Potency, µM (top dose mostly 114 µM), without a hit: at the top dose activity change, negative = inhibition, usual class: inhibitors; 390,000 tested, 4.4% active; AID 504339; also: % is scaled to controls: 0 for no effect and ±100 for the full control effect; nearly all actives have a fitted effect of over 50% in size
G9a inh: G9a (human) methyltransferase inhibition. Q96KQ7. Potency, µM (titrated, usually from 102 µM), without a hit: at the top dose activity, negative = inhibition, most hits filed as inhibitors. 350,000 tested, 8.8% active. AID 504332. G9a H3K9 monomethylation, AlphaScreen, 2 h; also: % is scaled to controls: 0 for no effect and ±100 for the full control effect; nearly all actives have a fitted effect of over 75% in size
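G9a (20 nM) preincubated 15 min RT with compounds, then 500 nM biotinylated H3K9 peptide and 20 uM SAM added; 2 h RT reaction. Monomethyl-H3K9 product detected by AlphaScreen with anti-H3K9me1 antibody, streptavidin donor and anti-rabbit IgG acceptor beads.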
HP1b chromo inh: HP1-beta chromodomain-methylated histone interaction inhibition | P83916 | AlphaScreen HP1-beta / biotin-H3K9me3 peptide binding | Potency, µM (doses to about 114 µM), inactives show at the top dose activity change, negative = inhibition, hits mostly inhibitors | 390,000 tested, 0.56% active; also: nearly all actives have a fitted effect of over 70% in size
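HP1-beta protein (50 nM final) preincubated 30 min at room temperature with biotinylated H3(1-18)K9me3 peptide (50 nM) in PBS pH 7.4, 0.01% Tween-20, then compound added for 30 min. AlphaScreen streptavidin donor/nickel chelate acceptor beads (10 ug/mL final), 30 min dark, luminescence read.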
An asterisk follows results filed as active; [ ] = dose if it differs, or a comment. Calls follow the shape of the dose curve; as a rule, active = well fitted curve in the direction sought with a large enough effect; inconclusive = small, poorly fitted or top-dose-only effect, or another doubt; inactive = no such curve, though single readings can be large; an effect the other way counts as inactive or inconclusive. Potency is read from the fitted curve at half-maximal effect.

What do the screens show for `Cc1cc(Br)ccc1NC(=O)CN(C)C(=O)c1cc([N+](=O)[O-])ccc1N1CCOCC1`?
BAZ2B inh: 4.8%; GLS inhibitor: 4.2%; L3MBTL1 inh: -5.5%; JMJD2A Tudor inh: -20.5%; G9a inh: 3.55µM*; HP1b chromo inh: 5.2%

Results for CC(C)(C)c1ccc(-c2nc(C#N)c(NCCCn3ccnc3)o2)cc1 ?
BAZ2B inh: 35.5µM*; GLS inhibitor: 3.4%; L3MBTL1 inh: -14.0%; JMJD2A Tudor inh: inconclusive; HP1b chromo inh: inconclusive

What do the screens show for `COc1cccc(CNC(=O)CC(c2ccc(C)cc2)N2Cc3ccccc3C2=O)c1` (stereo unspecified)?
BAZ2B inh: -8.0%; GLS inhibitor: -3.1%; JMJD2A Tudor inh: 5.9%; G9a inh: -7.2%[59 µM]; HP1b chromo inh: 34.8%

Results for CCOC(=O)c1c(Nc2ccc(O)cc2)nnc(-c2ccccc2)c1-c1ccccc1 ?
BAZ2B inh: 0.7%; GLS inhibitor: -0.2%; JMJD2A Tudor inh: 3.1%; G9a inh: -22.5%[59 µM]; HP1b chromo inh: 34.6%

How did O=[N+]([O-])c1ccc(N/N=C/c2sc(N3CCOCC3)nc2-c2ccccc2)c(S(=O)(=O)Nc2ccc(Cl)cc2)c1 do in these assays?
BAZ2B inh: 11.2µM*; GLS inhibitor: 16.1%; L3MBTL1 inh: -2.6%; JMJD2A Tudor inh: inconclusive; G9a inh: 39.8µM*; HP1b chromo inh: inconclusive

What do the screens show for `O=C(Nc1ccc2nc(-c3ccco3)c(-c3ccco3)nc2c1)N1CCCC1`?
JMJD2A Tudor inh: 14.1µM*; HP1b chromo inh: 10µM*

Results for COCCn1nnnc1C(c1ccc(OC)cc1)N1CCC(C)CC1 (stereo unspecified) ?
BAZ2B inh: inconclusive; GLS inhibitor: 8.0%; JMJD2A Tudor inh: -8.7%; G9a inh: -28.9%[12.7 µM]; HP1b chromo inh: 18.4%

What do the screens show for `CC1=C(C(=O)NCc2ccc(Cl)cc2)C2(CCC(C)CC2)OC1=O` (stereo unspecified)?
BAZ2B inh: 3.6%; GLS inhibitor: -8.8%; JMJD2A Tudor inh: -6.7%; G9a inh: 2.5%; HP1b chromo inh: 42.0%

What do the screens show for `COC(=O)c1c(NC(=O)C2CCCCC2C(=O)O)sc2c1CCCCC2` (stereo unspecified)?
BAZ2B inh: -30.4%; GLS inhibitor: -1.1%; L3MBTL1 inh: -8.3%; JMJD2A Tudor inh: -15.9%; G9a inh: 31.6µM*; HP1b chromo inh: -11.1%

What do the screens show for `CC(=O)C1=C(c2ccc(Br)cc2)C(=O)c2ccccc2C1=O`?
BAZ2B inh: 25.1µM*; GLS inhibitor: 5.4%; L3MBTL1 inh: -10.9%; JMJD2A Tudor inh: 22.4µM*; G9a inh: 35.5µM*; HP1b chromo inh: 25.1µM*

How did O=C(CNCCC1=CCCCC1)Nc1ccc(N2CCCCCC2)cc1 do in these assays?
BAZ2B inh: 12.6µM*; GLS inhibitor: 25.6%; L3MBTL1 inh: inconclusive; JMJD2A Tudor inh: 20µM*; G9a inh: inconclusive; HP1b chromo inh: 15.8µM*

Results for NC1=NC(=O)/C(=C/c2ccc(Br)cc2)S1 ?
BAZ2B inh: -28.1%; GLS inhibitor: 0.5%; L3MBTL1 inh: 5.0%[2.29 µM]; JMJD2A Tudor inh: -4.3%; G9a inh: 12.5%[0.501 µM]; HP1b chromo inh: 27.7%

Results for COc1ccc(CN2CCN(c3ccccn3)CC2)c(OC)c1 ?
BAZ2B inh: 79.4µM*; L3MBTL1 inh: 0.0%; JMJD2A Tudor inh: 1.58µM*; G9a inh: inconclusive; HP1b chromo inh: inconclusive

What do the screens show for `c1ccc2[nH]c(SN3CCOCC3)nc2c1`?
BAZ2B inh: 20µM*; L3MBTL1 inh: -1.3%; G9a inh: inconclusive

How did CN(C1CCCCC1)S(=O)(=O)c1ccc(F)c(C(=O)Nc2ccc(C(F)(F)F)cc2)c1 do in these assays?
BAZ2B inh: 7.5%; GLS inhibitor: -7.9%; JMJD2A Tudor inh: -8.0%; G9a inh: 13.2%[59 µM]; HP1b chromo inh: 52.4%

What do the screens show for `COc1cc(/C=N/NC(=O)Cn2cnc3c2c(=O)n(C)c(=O)n3C)cc(OC)c1OC`?
BAZ2B inh: 3.0%; GLS inhibitor: -14.9%; L3MBTL1 inh: 9.1%; JMJD2A Tudor inh: 0.7%; G9a inh: -2.6%[12.7 µM]; HP1b chromo inh: 24.8%

How did CCc1ccc(OCC(=O)NCC(c2ccc(OC)cc2)N2CCOCC2)cc1 (stereo unspecified) do in these assays?
BAZ2B inh: -12.6%; GLS inhibitor: 8.7%; JMJD2A Tudor inh: -15.2%; G9a inh: -5.4%[59 µM]; HP1b chromo inh: 16.4%

Results for C#CCOCCOCCOCCNc1nc(N2CCN(C(=O)C([C@@H](C)O)n3cc([C@@H](N)CCCCN)nn3)CC2)nc(N2CCN(C(=O)[C@H](CO)n3cc([C@@H](N)C(C)C)nn3)CC2)n1 (stereo partly specified) ?
GLS inhibitor: -4.4%; L3MBTL1 inh: 1.7%; JMJD2A Tudor inh: 79.4µM*; HP1b chromo inh: 25.5%

Results for O=c1oc2ccc(Br)cc2cc1-c1nc2c(s1)CCc1ccccc1-2 ?
JMJD2A Tudor inh: 18.5%[57.1 µM]; HP1b chromo inh: 29.2%[57 µM]

Results for Cc1ccc(CNC(=O)c2c(-c3ccc(Br)cc3)noc2C)o1 ?
BAZ2B inh: 0.0%; GLS inhibitor: 9.7%; JMJD2A Tudor inh: -16.2%; G9a inh: 30.2%[59 µM]; HP1b chromo inh: 18.5%[57 µM]

What do the screens show for `COc1cc(S(=O)(=O)NCc2ccccn2)ccc1Cl`?
BAZ2B inh: -1.9%; GLS inhibitor: inconclusive; L3MBTL1 inh: -6.0%; JMJD2A Tudor inh: 31.6µM*; G9a inh: 25.4%[59 µM]; HP1b chromo inh: 1.3%

Results for CC1=C(C(=O)NCc2ccccn2)C2(CCC(C)CC2)OC1=O (stereo unspecified) ?
BAZ2B inh: 79.4µM*; GLS inhibitor: -0.1%; L3MBTL1 inh: -17.7%; JMJD2A Tudor inh: 28.2µM*; G9a inh: 10µM*; HP1b chromo inh: 15.8%

What do the screens show for `O=C(COC(=O)c1ccc2c(c1)OCO2)Nc1ncc(Cl)cc1Cl`?
BAZ2B inh: -4.3%; GLS inhibitor: -2.6%; L3MBTL1 inh: 3.1%; JMJD2A Tudor inh: -9.7%; G9a inh: -0.7%[59 µM]; HP1b chromo inh: 35.4%

What do the screens show for `Cc1ccc(-n2[nH]c(C)c(C=Nc3ccc(S(=O)(=O)Nc4nccs4)cc3)c2=O)cc1C`?
BAZ2B inh: inconclusive; GLS inhibitor: -1.3%; L3MBTL1 inh: -4.4%; JMJD2A Tudor inh: -32.2%; G9a inh: -2.7%[59 µM]; HP1b chromo inh: -1.5%

Results for COc1ccc(CNC(=O)CCc2c(C)nn(-c3ccc(N4CCCCC4)nn3)c2C)c(OC)c1 ?
BAZ2B inh: -31.2%; GLS inhibitor: -7.5%; JMJD2A Tudor inh: 89.1µM*; G9a inh: 16.5%[59 µM]; HP1b chromo inh: -8.0%
